HPGD inh: blocks human HPGD enzyme activity. actives 4.3% (n = 150,000). Potency, µM, for the others: at the highest dose activity change, negative = inhibition, hits mostly inhibitors. purified HPGD, NADH fluorescence kinetic, PGE2 substrate. P15428; also: potency is read from the fitted curve at half-maximal effect
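20 nM HPGD preincubated 15 min at room temperature with compound in 50 mM Tris-HCl pH 8, 0.01% Tween 20. Started with 1 mM NAD+ and 30 uM prostaglandin E2; NADH fluorescence (360/450 nm) read 5 times over 30-s intervals, last minus first.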
PNC assembly inh: blocks assembly of the perinucleolar compartment; activity change (PNC), negative = inhibition, % at 10 µM; AID 2417; actives 3.1% (n = 140,000); PC3M PTB-GFP, PNC prevalence imaging, 16 h; stronger effect = lower value;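 active = readout at or below -70, meaning at least 70% loss of cells showing the perinucleolar compartment, a nuclear body marking cancer cells; inconclusive = readout between -30 and a set limit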;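 also: plate controls were DMSO wells for no effect and camptothecin positive control wells for full effect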
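Compounds are pinned in duplicate onto adhered PC3M cells stably expressing GFP-tagged PTB and incubated 16 h at 37 C. Cells are then fixed, nuclei stained with Hoechst, and PNC-positive cells counted.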
KDM4E inh: blocks human JMJD2E demethylase activity; Potency, µM (doses to about 57.1 µM), for the others: at the highest dose activity change, negative = inhibition, usual class: inhibitors; JMJD2E catalytic domain, FDH-coupled NADH fluorescence (FDH is formaldehyde dehydrogenase); B2RXH2; AID 2147; actives 1.6% (n = 230,000);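 also: potency is read from the fitted curve at half-maximal effect; 0% = wells with enzyme and -100% = buffer wells without enzyme; nearly all actives have a fitted effect of over 50% in size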
Target sequence (B2RXH2 1-337 limits assumed): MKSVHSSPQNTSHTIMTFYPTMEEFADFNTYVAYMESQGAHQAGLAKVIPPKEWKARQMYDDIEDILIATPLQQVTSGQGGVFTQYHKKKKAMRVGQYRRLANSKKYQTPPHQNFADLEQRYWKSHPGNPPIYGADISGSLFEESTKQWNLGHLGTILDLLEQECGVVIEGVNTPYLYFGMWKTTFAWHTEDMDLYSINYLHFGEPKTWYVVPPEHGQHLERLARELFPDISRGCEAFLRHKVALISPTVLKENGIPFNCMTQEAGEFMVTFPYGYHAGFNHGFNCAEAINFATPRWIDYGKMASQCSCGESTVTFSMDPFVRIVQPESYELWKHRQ
ALDH1A1 inh: blocks purified human ALDH1A1 activity | P00352 | Purified ALDH1A1, NADH fluorescence, propionaldehyde substrate | Potency, µM (series often up to 75.3 µM), for the others: at the top dose activity, negative = inhibition, most hits filed as inhibitors | actives 7.3% (n = 220,000);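 also: potency is read from the fitted curve at half-maximal effect; plate controls were no enzyme wells and a reference inhibitor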
An asterisk follows results filed as active; ? = inconclusive; . = not tested or not shown; [ ] = dose if it differs, or a comment. Only some compounds are listed: those with a hit (about 11% of all), similar ones and a draw of the others. Unless noted, calls follow the shape of the dose curve; as a rule, active = well fitted inhibition curve with a large enough effect (not every such curve was filed as active); inconclusive = small, poorly fitted or top-dose-only effect, or another doubt; inactive = no such curve, though single readings can be large or run the other way. Unless noted, % is scaled to controls: 0 for no effect and ±100 for the full control effect.

SMILES	HPGD inh	PNC assembly inh	KDM4E inh	ALDH1A1 inh
Cc1cc(/C=C2\C(=O)NC(=O)N(Cc3ccco3)C2=O)c(C)n1-c1ccc(O)cc1	.	.	0.4%	?
NC(=O)c1ccc(OCC(O)CN2CC=C(c3ccc(F)cc3)CC2)cc1 (stereo not drawn)	-8.4%	.	2.5%	2.8%
COc1ccc(CC(=O)Nc2ccc3c(C(F)(F)F)cc(=O)oc3c2)cc1OC	-15.1%	6.9	-4.8%	7.94µM*
O=C(Cc1ccccc1)N1CCN(CC2CC=CCC2)CC1 (stereo not drawn)	-7.8%	3.5	?	12.6µM*
[Cl][Pd][Cl].[S-]C1=C2N=CN[C-]2[NH+]=C[N-]1.[S-]c1ncnc2[nH]cnc12	0.6%	.	.	-11.2%[13.5 µM]
CCN(CC)c1ccc(CN(C)CCc2ccc(OC)c(OC)c2)cc1	6.2%	18.8	-15.2%	12.6µM*
CN1C(=O)C(=Cc2ccccc2Oc2ccc(Cl)cc2)C(=O)N(C)C1=O	25.1µM*	-19.6	-4.6%	?
O=c1[nH]c(=S)n(Cc2ccco2)c(O)c1C=NCc1cccs1	25.1µM*	-15.7	-1.5%	7.94µM*
Cc1ccc(/C=C2/C(=O)NC(=O)N(Cc3ccc(F)cc3)C2=O)o1	.	.	-1.5%	.
CC(C)NC(=O)N1CCC2(CC1)CCN(C(=O)Oc1ccccc1)CC2	-3.4%	.	.	8.2%
C[n+]1c(/C=C\c2ccc(O)c3ncccc23)[se]c2ccccc21	-11.2%	.	.	-7.4%[13.5 µM]
CCCN1CCCC2Cc3[nH]ncc3CC21 (stereo not drawn)	-6.3%	.	-1.9%	3.0%
c1cc2c(cc1C1OC[C@@H]3C(c4ccc5c(c4)OCO5)OCC13)OCO2 (stereo partly drawn)	?	.	1.9%	4.0%
C=CCSc1nnc(NC(=O)c2ccc(Cl)nc2)s1	28.2µM*	-23.6	?	?
O=C1/C(=C/c2cc([N+](=O)[O-])ccc2Cl)N2CCC1CC2	-8.0%	-10.8	-1.0%	?
O=C(/C=C/c1ccc2c(c1)OCO2)c1c(O)n(CCC2=CCCCC2)c(=O)[nH]c1=O	-19.2%	44.1	-18.9%	31.6µM*
CCn1c(O)c(C(c2ccccn2)c2c(O)n(CC)c(=S)[nH]c2=O)c(=O)[nH]c1=S	-8.0%	59.9	?	25.1µM*
FC(F)(F)c1nc2ccc(SSc3ccc4nc(C(F)(F)F)[nH]c4c3)cc2[nH]1	3.98µM*	.	.	2.24µM*
CCC1/C=C/C=CCC(C)C(O)[C@@](C)(O)C(=O)C(C)C(O)C(C)C(=O)C(C)C(O)C(C)C=CC(=O)O[C@H]2C(C)C(CC1)O[C@]1(CCC(C)C(CC(C)O)O1)C2C (stereo partly drawn)	-21.3%	.	-4.2%	12.8%
O=C(NC(=O)c1c(F)cccc1F)Nc1ccc(Cl)cc1	-10.6%	.	-19.2%	-1.1%
CC(=O)[O-].CC(=O)[O-].O.O.O.[Pb+2]	0.4%	.	.	15µM*
COc1ccc(N2C(=O)NC(=O)/C(=C/c3cccc(OC(=O)c4cccs4)c3)C2=O)cc1Cl	31.6µM*	?	-15.0%	?
CC(=NCCN(C)C)c1c(O)n(Cc2ccccc2)c(=O)[nH]c1=O	.	.	10.4%	.
Cc1cc(NC(=O)COC(=O)c2c(C)nn(Cc3ccccc3)c2C)no1	-0.7%	?	10.6%	4.9%
CC(=O)O/C(=C1/C[C@H]2[C@@H]3CC=C4C[C@@H](OC(C)=O)CC[C@]4(C)[C@@H]3CC[C@]2(C)C1=O)C(F)(F)F	-7.2%	.	.	?
SMILES	HPGD inh	PNC assembly inh	KDM4E inh	ALDH1A1 inh
CCCCN1C(=O)/C(=C/c2ccc(N3CCCCCC3)cc2)C(=O)NC1=S	-14.5%	-20.4	5.6%	0.199µM*
NCC(CC(=O)O)c1ccc(Cl)s1 (stereo not drawn)	.	.	.	-3.2%
Nc1ccc(N)cc1	-12.8%	.	.	-6.0%
CC1OC(=O)C(C(C)C)NC(=O)C(C(C)C)OC(=O)C(C(C)C)NC(=O)C(C)OC(=O)C(C(C)C)NC(=O)C(C(C)C)OC(=O)C(C(C)C)NC(=O)C(C)OC(=O)C(C(C)C)NC(=O)C(C(C)C)OC(=O)C(C(C)C)NC1=O (stereo not drawn)	-12.0%	.	-2.3%	-3.1%
Cc1cc(N2CCCCC2)ccc1C=C1C(=O)N(C)C(=S)N(C)C1=O	14.1µM*	5.1	-18.8%	31.6µM*
c1ccc(CCN2CCCCCC2)nc1	-13.8%	.	.	13.1%[13.5 µM]
COc1ccc(CCNCc2ccncc2)cc1	3.7%	-2.8	-6.5%	22.4µM*
c1cncc(C2Nc3cccc4cccc(c34)N2)c1	.	.	5.01µM*	.
CC(=O)C1CCC2C3CCC4=CC(=O)CC[C@@]4(C)C3CC[C@]12C (stereo partly drawn)	-2.1%	.	-6.9%	?
COc1ccc(C(=O)CN2CCOCC2)cc1F	-7.2%	17.0	7.4%	14.1µM*
Cc1cccc(OC(=O)N2CCOCC2)c1	-4.7%	?	5.2%	7.7%
COC(=O)[C@H]1C(=O)c2ccccc2O[C@@](C(=O)OC)(c2ccccc2)[C@@H]1c1ccccc1	.	.	.	-6.6%[13.5 µM]
CC(C)n1c(/C=C\[C@@H](O)C[C@@H](O)CC(=O)O)c(-c2ccc(F)cc2)c2ccccc21	-12.5%	.	?	?
